From PubChem BioAssay (NCI) come the findings set out here.

The structures appear in SMILES notation. This is part of a sample that, as a whole, favours compounds with a hit. Of some 83,000 tested, about 20% had one in any assay.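 How to read the values: 0–100, growth inhibition (40 = 60% inhibited); 0, no net growth; -100 to 0, cell death (-40 = 40% of starting cells died; -100 = all dead).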 A number with no mark means an inactive call. Calls of active or inactive are those of the source.

The subject of the assay is SR leukemia. Nature of the assay: NCI-60 one-dose screen, 48 h (100 = growth as untreated, 0 = no growth, -100 = all killed). Conditions: 10 µM. As to the method: Growth inhibition of the SR human tumor cell line is measured as a screen for anti-cancer activity. Cells are grown in 96 well plates and exposed to the test compound for 48 hours. Compounds are tested at a single concentration, which is 10^-5 M for most compounds. The reported endpoint is percent growth (GI% or GIPRCNT), where numbers from 0 - 100% represent growth inhibition, and numbers from -100% - 0 represent cell death. For example, a value of 40 represents 60% growth inhibition. A value of 0 means no net growth occurred over the course of the experiment. A value of -40 indicates 40% of cells at the beginning of the experiment died by the end of the experiment. A value of -100 means all cells are dead at the end of the experiment.
NCI-60 Human Tumor Cell Lines Screen was performed using the standard one-dose NCI protocol, which is described in more detail at https://dtp.cancer.gov/discovery_development/nci-60/default.htm.
Compounds with GIPRCNT values below 10 were considered active. Activity score was based on GIPRCNT using the following formula: […]
Score is 0 for GIPRCNT values of 100 or above, 50 for GIPRCNT values of 0, and 100 for GIPRCNT values of -100.
Regarding `CC1CCC2C(C)(C)C3CC12CC1OC13C` (stereo not given), the growth was 117%.
Under `C[N+](C)=c1ccc2nc3c(cc(Nc4ccccc4)c4ccccc43)oc-2c1` stands 22.1%.
The result for `Nc1ccc(CC(=O)O)c(N)c1` reads 95.2%.
As to `CCCCCCCO`, the growth was 91.5%.
Under `Cc1nc2ccccc2c(C(=O)O)c1O` stands 95.6%.
The result for `CCC/C=C(/C(C)=O)C(=O)OCC` reads 160%; that for `N#CCCc1ccc(O)cc1`, 94.6%; that for `Cc1cc(/C=C/c2ccc3cc(N(C)C)ccc3[n+]2C)c(C)n1-c1ccccc1`, 2.29% (active).
The result for `C=CC(O)CCC` (stereo not given) reads 92.4%.
Take `Oc1ccccc1-c1nnco1`: the growth was 90.4%.
For `O=C(c1ccc(Cl)cc1)c1ccccc1Cl`, the growth was 95.9%.
Under `Cc1ccc(N)cc1[N+](=O)[O-]` stands 115%; under `CC(C)(O)C#CC#CC(C)(C)O`, 97.9%.
The result for `COc1cc(C(N)=O)cc(OC)c1OC` reads 93.3%; that for `NNc1ccccc1C(=O)O`, 112%.
Under `N#Cc1ccc(NC(=O)Nc2cccc(C#N)c2)cc1` stands 72.2%.
`CCOc1ccc(Br)cc1/C=N\N=C\c1cc(Br)ccc1OCC`: the growth is 92.4%.
For the compound `c1ccc2c(N3CCCCC3)ncnc2c1`, the growth is 105%.
For `O=c1[nH]cc(Cl)cc1O`, the growth is 76.2%.
Under `COc1ccc(C)cc1OC` stands 99%; under `CC(C)=NNC(N)=S`, 86.7%.
The result for `O=S(=O)(Cc1ccccc1)c1ccccc1` reads 99.9%; that for `CC(=O)c1cc2c(cc1F)C(C)(C)CCC2(C)C`, 92.5%; that for `CC(C)C1CCCCC1O` (stereo not given), 130%.
Under `O=C1N(C[P+](c2ccccc2)(c2ccccc2)c2ccccc2)CCCN1C[P+](c1ccccc1)(c1ccccc1)c1ccccc1` stands 89%.
On to `S=c1[nH]ccn1-c1ccccc1Cl`, for which the growth was 101%.
The result for `CN(C)c1ccc2nc3ccc(=N)cc-3sc2c1` reads 12%; that for `Brc1cnc2ccccc2c1`, 103%.
Under `O=c1c2ccccc2c(Br)c(Br)c2ccccc12` stands 64.4%; under `COc1cc(C2NC(=O)C(C#N)=C(Nc3cccc(C)c3)S2)ccc1O` (stereo not given), 107%; under `Cc1ncc(C#N)c(N)n1`, 92.4%.
Under `CC(=O)OCC1CCCO1` (stereo not given) stands 102%; under `Nc1ccc(N=Nc2ccc(S(=O)(=O)O)cc2)c2ccccc12`, 96.9%.
Take `CC(=O)Nc1cccc(NC(C)=O)n1`: the growth was 123%.
The result for `CCOc1ccc(/C=N/N=C(N)N)cc1OCC` reads 76.3%; that for `CCCCN(CCCC)CCCO`, 113%; that for `CCOC(=O)C/C(C)=N\O`, 104%.
For the compound `C/C(=N/NC(N)=O)c1ccco1`, the growth is 87.3%.
As to `NC(=S)CN1CCOCC1`, the growth is 78.2%.
The result for `C1CNC(C2=NCCN2)=N1` reads 96.1%.
